Data: PubChem BioAssay (NCI)
The panel holds about 83,000 compounds, 20% with a hit somewhere; the sample as a whole holds those more often.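 Treatment: one concentration, 48 hours, 96-well format. Scoring: percent growth, with anything below 10 considered active.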 The source made the active and inactive calls.

Columns and labels:
Test in all cases: NCI-60 one-dose screen, 48 h (100 = growth as untreated, 0 = no growth, -100 = all killed)
Details in all cases: 10 µM unless noted
[1] = test system: NCI-H23 lung
[2] = test system: NCI-H226 lung
[3] = test system: NCI-H322M lung
[4] = test system: HOP-62 NSCLC
[5] = test system: NCI-H460 lung
[6] = test system: HOP-92 NSCLC
[7] = test system: NCI-H522 lung
[8] = test system: A549/ATCC NSCLC
[9] = test system: 786-0 renal
[10] = test system: COLO 205 colon
[11] = test system: DU-145 prostate
[12] = test system: K-562 leukemia
[13] = test system: MALME-3M melanoma
[14] = test system: MDA-MB-231 breast
[15] = test system: RXF 393 renal
[16] = test system: SF-268 CNS
[17] = test system: SF-295 CNS
[18] = test system: SF-539 CNS
[19] = test system: UACC-257 melanoma
[20] = test system: M14 melanoma

Measured: growth

COc1ccc(Cc2cc(-c3ccccc3)nn(Cc3ccccc3)c2=O)cc1OC
active: [10] 9.24%
inactive: [1] 39.4% | [2] 52% | [3] 82.4% | [4] 69.1% | [5] 33.9% | [6] 28% | [7] 37% | [8] 20% | [9] 35.8% | [11] 73.8% | [12] 22.2% | [13] 23.4% | [14] 43.6% | [15] 42.4% | [16] 57% | [17] 28.8% | [18] 63.4% | [19] 34.4%

Cn1cc(-c2csc(-c3c[nH]c4ccc(Br)cc34)n2)c2cnccc21
active: [1] -64.2% | [2] -55.7% | [3] -44.5% | [4] -66.7% | [5] -82.4% | [6] -86.2% | [7] -66.8% | [8] -77.5% | [9] -90.5% | [10] -72.9% | [11] -91.7% | [12] -53.8% | [13] -88.7% | [14] -81.4% | [15] -94.9% | [16] -75.5% | [17] -86.6% | [18] -96.4% | [19] -50.2%

N#Cc1c(-c2cccs2)cc(-c2cccnc2)[nH]c1=O
inactive: [1] 102% | [2] 98.5% | [3] 96.8% | [4] 90.3% | [5] 110% | [6] 104% | [7] 98.7% | [8] 97.8% | [9] 103% | [10] 97.2% | [11] 109% | [12] 98.2% | [13] 104% | [14] 105% | [15] 101% | [16] 100% | [17] 101% | [18] 95.5% | [19] 97.1%

COc1ccc2c3c([nH]c2c1)C(=O)c1nc(C)ccc1C3=O
active: [1] 3.17% | [5] -34.9% | [8] -11.9% | [11] -73.2% | [13] -61.8%
inactive: [2] 66.1% | [3] 43.4% | [4] 46.6% | [6] 86% | [7] 56% | [9] 79.7% | [10] 63.2% | [12] 40.7% | [14] 49.8% | [15] 69.9% | [16] 69.5% | [17] 45.8% | [18] 54.8% | [19] 32.7% | [20] 19%

Nc1ncnc2c1N=C(c1ccc(Cl)cc1)CC(c1ccc3c(c1)OCO3)N2 (stereo unspecified)
inactive: [1] 100% | [2] 90.8% | [3] 112% | [4] 88.1% | [5] 103% | [6] 59.8% | [7] 89.7% | [8] 98.4% | [9] 91.6% | [10] 98.6% | [11] 109% | [12] 71.3% | [13] 116% | [14] 88.6% | [15] 80.9% | [16] 91.1% | [17] 128% | [18] 88.3% | [19] 110% | [20] 118%

Cc1cc2c([nH]1)CSc1cc(S(=O)(=O)c3ccccc3)c(=O)[nH]c1-2
inactive: [1] 11.4% [100 µM] | [2] 32.6% [100 µM] | [3] 47.1% [100 µM] | [4] 33% [100 µM] | [6] 16.3% [100 µM] | [7] 23.3% [100 µM] | [8] 52.2% [100 µM] | [9] 21.5% [100 µM] | [11] 15% [100 µM] | [12] 17% [100 µM] | [13] 25.1% [100 µM] | [14] 23.3% [100 µM] | [15] 52.6% [100 µM] | [16] 22.1% [100 µM] | [17] 11% [100 µM] | [19] 62.2% [100 µM]
active: [5] 4.49% [100 µM] | [10] -40.5% [100 µM] | [18] -28.3% [100 µM] | [20] -13.7% [100 µM]

CN(C)Cc1ccc(NC(=O)c2cncc(C#Cc3cnc(N)c4ncccc34)c2)cc1F
active: [9] -71.8% | [12] -4.46% | [14] -73.1%
inactive: [1] 78.1% | [2] 130% | [3] 109% | [4] 96.5% | [5] 67.4% | [6] 80.7% | [7] 100% | [8] 65.7% | [10] 49.5% | [11] 86.8% | [13] 65.6% | [15] 40.1% | [16] 94% | [17] 95.9% | [18] 95.4% | [19] 88.7%

Nc1ncnc2c1N=C(c1ccc3c(c1)OCO3)CC(c1cccc(Nc3ccnc4cc(Cl)ccc34)c1)N2 (stereo unspecified)
active: [12] 2.1%
inactive: [1] 49.8% | [2] 69.8% | [3] 76.2% | [4] 64% | [5] 59.8% | [6] 26.6% | [7] 58% | [8] 67.2% | [9] 55.1% | [10] 82.7% | [11] 63.1% | [13] 97.3% | [14] 70.1% | [15] 72.2% | [16] 69.3% | [17] 46.6% | [18] 86.3% | [19] 59.3% | [20] 57.3%
